# Screens (PubChem)
# HT1080 IDH1KD tx – kills HT-1080 cells with IDH1 knockdown | 2% of 360,000 active | HT-1080 IDH1 knockdown viability, ATP luminescence, 48 h | Potency, µM (doses to about 46.1 µM), for the others: at the top dose activity, negative = toxicity, usual class: cytotoxic;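 further: 0% = DMSO wells and -100% = cell-free medium wells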
#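 Knockdown cells (IDH1KD HT-1080) received compounds 2 h after plating at 750 cells/well and were kept 48 h at 37 °C in 5% FBS RPMI. A CellTiter-Glo luminescence read gave % activity for curve fitting.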
# MCF10A rereplic – DNA re-replication induction in MCF 10a cells | MCF 10A DNA re-replication, Hoechst nuclear intensity, 48 h | Potency, µM (series often up to 46.1 µM), for the others: at the top dose activity, positive = re-replication, usual class: activators | 2.9% of 350,000 active | AID 624296; further: % of control where 0% means no effect; nearly all actives have a fitted effect of over 50% in size
# HT1080-NT tox – kills 2HG-producing HT-1080-NT fibrosarcoma cells | AID 686970 | Potency, µM (series often up to 46.1 µM), for inactives: at the highest dose activity, negative = less viability, usual class: cytotoxic | 1.6% of 360,000 active | HT-1080-NT fibrosarcoma viability, CellTiter-Glo ATP luminescence, 48 h;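 further: NT is the 2HG producing partner of a matched IDH1 knockdown line; 0% = DMSO-treated cells and -100% = media-only wells without cells; nearly all actives have a fitted effect of over 55% in size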
#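 Luminescent CellTiter-Glo readout after 48 hours of compound exposure at 37 degrees C defined viability of HT-1080-NT cells. Activity was normalized to DMSO wells and cell-free media wells; concentration-response curves were fitted and assigned curve classes.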
# KB-V1 cytotox – KB-V1 MDR subline cytotoxicity | KB-V1 MDR cells viability, CellTiter-Glo, 72 h | Potency, µM (doses to about 46.1 µM), usual class: cytotoxic | 3.4% of 400,000 active | AID 1347076; further: on the % scale 0 is the no-effect control and ±100 the full control effect; nearly all actives have a fitted effect of over 60% in size
#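 KB-V1, DMEM (no phenol red) + 10% FBS; cpd pin-transferred, titration series; 72 h, 37 degrees C; CellTiter-Glo, luminescence. Data normalized, curve-fit.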
# SW480 rerep – induces DNA re-replication in SW480 colon adenocarcinoma cells. SW480 DNA re-replication, Hoechst DNA content imaging, 48 h. Potency, µM (titrated, usually from 46.1 µM), for inactives: at the top dose re-replication activation, hits mostly activators. 1.8% of 340,000 active; further: % of control where 0% means no effect; nearly all actives have a fitted effect of over 55% in size
#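 Cells (250 per well) received 23 nL compound or DMSO by pin tool and were kept 48 hr at 37 C, 5% CO2. Nuclei were then stained with Hoechst for 40 min and scanned for DNA content.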
# KB-3-1 cytotox – kills parental KB-3-1 adenocarcinoma cells; 1.4% of 400,000 active; Potency, µM (top dose mostly 46.1 µM), usual class: cytotoxic; AID 1347075; KB-3-1 viability, CellTiter-Glo ATP luminescence, 72 h; further: on the % scale 0 is the no-effect control and ±100 the full control effect; nearly all actives have a fitted effect of over 60% in size
#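 KB-3-1 parental drug-naive adenocarcinoma cells in DMEM/10% FBS, incubated 72 h at 37 C with pin-transferred compounds across a concentration series. Viability by CellTiter-Glo luminescence; concentration-response curves fitted after normalization.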
# * marks the source's active call; other numbers are inactive results; i = inactive; ? = inconclusive; nt = no result given; [ ] = another dose, or the depositor's remark. Most compounds without a hit are left out; they make up all but 8% or so of the library. The call rests on the fitted dose curve; in most records, active means well fitted curve in the direction sought with a large enough effect; inconclusive means small, poorly fitted or top-dose-only effect, or another doubt; inactive means no such curve, though single readings can be large; an effect the other way counts as inactive or inconclusive. Potency means the concentration at half of the fitted maximal effect.
SMILES,HT1080 IDH1KD tx,MCF10A rereplic,HT1080-NT tox,KB-V1 cytotox,SW480 rerep,KB-3-1 cytotox
CCCn1c(N)c(N(CCOC)C(=O)c2ccc(C#N)cc2)c(=O)[nH]c1=O,1%,16%,4%,i,-22%,i
COc1ccccc1Nc1nc(C)nc2c1oc1ccccc12,-28%,18µM*,?,?,12%,i
Cc1nc(SCC(=O)Nc2ccc(F)cc2)c(C#N)c(C)c1CC(=O)c1ccc(Br)cc1,-11%,16µM*,-14%,?,?,16µM*
CCCCCCn1cc(C(=O)O)c(=O)c2cc(F)c(N3CCN(C(=O)OCC)CC3)cc21,8%,0%,9%,2.1µM*,-4%,i
O=C(CCN1CCCCC1)NNC(=O)C12CC3CC(CC(C3)C1)C2,-4%,2%,0%,i,-3%,i
CCc1ccc(NC(=O)CSc2nnc(-c3cccs3)n2CC)cc1,-11%,4%,-2%,?,-1%,i
Nc1nonc1-n1nnc(C(=O)N/N=C/c2cc(Br)ccc2O)c1CNc1ccccc1,23µM*,7.3µM*,?,i,?,?
CCOc1cccc(-c2nn(-c3ccccc3)cc2/C=C(/C#N)C(=O)NCCCn2ccnc2)c1,?,21µM*,26µM*,?,?,i
O=C(NNC(=O)c1ccc(Br)cc1)c1ccncc1,-2%,12%,3%,i,0%,i
COc1ccc(-c2cc(NC=O)c3ncc(-c4cccc(C(=O)NCCN(C)C)c4)n3c2)c(OC)c1,23µM*,nt,18µM*,i,nt,i
Cc1c2ccccc2cc(Cc2ccccc2)[n+]1C,21µM*,-21%,0%,i,-5%,15µM*
CCOC(=O)C1=C(Nc2ccc(OC)cc2)C(N)=NC1=N,5.2µM*,nt,2.3µM*,1.8µM*,nt,?
COc1ccc(C2C(Oc3ccccc3)C(=O)N2c2ccc(C)c(C)c2)cc1OC (configuration not stated),-3%,12%,-4%,i,-3%[9.22 µM],i
COc1ccc(-c2nc(-c3ccc4c(c3)OCO4)[nH]c2-c2ccc(OC)cc2)cc1,?,?,18µM*,21µM*,?,i
N#Cc1cc(C(=O)c2ccccc2O)cn(-c2ccc(Cl)cc2)c1=O,-1%,?,-24%,i,7%,?
Cc1ccc(-n2c(N)c(-c3nc4ccccc4n3C)sc2=S)cc1,-23%,16%,-27%,i,-2%,i
CN(C(=O)CSc1nnc(-c2ccc(Cl)cc2)n1CC1CCCO1)C1CCS(=O)(=O)C1 (configuration not stated),17%,1%,9%,i,-6%,i
Cc1nc2ccccc2n1CC(=O)NC1CCCC1,-3%,-16%,4%,i,-3%,i
NC(=O)c1sc2nc(-c3ccccc3)ccc2c1N,24%,5%,27%,5.8µM*,?,?
Nn1cc(-c2ccccc2)nc1SCC(=O)NCCc1ccccc1,-15%,-2%,-7%,23µM*,-4%,i
COc1cccc(N2CCN(Cc3nnnn3C3CCCCC3)CC2)c1,-17%,0%,-3%,23µM*,1%,i
COC(CN(C(=O)CCl)C(C(=O)NC1CCCCC1)c1ccccc1C)OC (configuration not stated),?,?,18µM*,?,?,?
Cc1ccc(Nc2nc(-c3ccc(S(=O)(=O)N4CCCC4)cc3)cs2)cc1C,?,?,?,2.6µM*,13%,7.3µM*
COCCNC(=O)c1c(NC(=O)c2cc(=O)c3cc(C)cc(C)c3o2)sc2c1CCCC2,nt,nt,nt,i,nt,i
COc1cc(CC(=O)N2CCc3ccccc32)cc(OC)c1OC,-14%,2%,-3%,?,2%,i
COCCNc1nc2nonc2nc1N1CCC(N(C)C)C1 (configuration not stated),4%,4%,15%,?,13%,i
